# Experimental data as given in PubChem BioAssay (NCATS).
# Values joined by “and” are separate entries in the source; they are usually repeats but may differ in a detail not shown here. Identical values can stand only once. Inconclusive results are not listed. A call without a number means that no potency is given here. The source holds several records for some structures; these can differ, active in one and inactive in another. Active and inactive are the calls of the source. Calls follow the shape of the dose curve; as a rule, active = well fitted curve in the direction sought with a large enough effect; inconclusive = small, poorly fitted or top-dose-only effect, or another doubt; inactive = no such curve, though single readings can be large; an effect the other way counts as inactive or inconclusive.
# Key:
# MKL-1 = experiment: qHTS assay to identify novel small-molecules to repurpose for Merkel cell carcinoma treatment (AID 1296009); settings: MCC and control cell lines, CellTiter-Glo viability, 72 h; series mostly up to 46 µM; also: nearly all actives have a fitted effect of over 60% in size; also: potency is read from the fitted curve at half-maximal effect
# How it was run: (§1)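 Cells exposed to NPC (8-point) and MIPE (11-point) compound dilutions for 72 hr at 37 degree celsius; viability read by CellTiter-Glo luminescence, normalized to no-cell and DMSO in-plate controls.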
# MKL-2 = experiment: as above; settings: MCC and control cell lines, CellTiter-Glo viability, 72 h; series mostly up to 46 µM
# How it was run: as §1
# NIH3T3 = experiment: as above; settings: MCC and control cell lines, CellTiter-Glo viability, 72 h; at 44.8 µM (top of the series) unless noted
# How it was run: as §1
# UISO = experiment: as above; settings: MCC and control cell lines, CellTiter-Glo viability, 72 h; series mostly up to 46 µM
# How it was run: as §1
# WaGa = experiment: as above; settings: MCC and control cell lines, CellTiter-Glo viability, 72 h; series mostly up to 46 µM
# How it was run: as §1
# [1] = Drug repurposing screens with cells derived from glioblastoma tumor samples (AID 1345199); settings: GBM patient neurospheres viability, ATP luminescence, 48 h; also: nearly all actives have a fitted effect of over 40% in size; also: potency is read from the fitted curve at half-maximal effect
# How it was run: (§2)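 Four patient lines of CD133+ GBM neurospheres were screened at several concentrations; hits were retested in those lines plus three slower-growing GBM lines, using 48-hour treatment and ATP-based viability.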
# astro = experiment: as above; settings: viability, ATP luminescence, 48 h; series mostly up to 45.9 µM
# How it was run: as §2
# C33A = experiment: Primary qHTS to identify gynecologic anti-cancer compounds using libraries of approved drugs and bioactive compounds (AID 1345084); settings: Gynecologic cancer cell panel viability, ATPlite luminescence, 48 h; series mostly up to 57.5 µM; also: nearly all actives have a fitted effect of over 55% in size; also: potency is read from the fitted curve at half-maximal effect
# How it was run: (§3)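 48 h compound exposure at 37 C, 5% CO2; five-point qHTS. ATPlite luminescence readout of cell ATP.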
# CAOV3 = experiment: as above; settings: Gynecologic cancer cell panel viability, ATPlite luminescence, 48 h; series mostly up to 57.5 µM
# How it was run: as §3
# CASKI = experiment: as above; settings: Gynecologic cancer cell panel viability, ATPlite luminescence, 48 h; series mostly up to 57.5 µM
# How it was run: as §3
# Es-2 = experiment: as above; settings: Gynecologic cancer cell panel viability, ATPlite luminescence, 48 h; series mostly up to 57.5 µM
# How it was run: as §3
# HeLa = experiment: as above; settings: Gynecologic cancer cell panel viability, ATPlite luminescence, 48 h; series mostly up to 57.5 µM
# How it was run: as §3
# Hek293T = experiment: as above; settings: Gynecologic cancer cell panel viability, ATPlite luminescence, 48 h, control line for the selectivity index; series mostly up to 57.5 µM
# How it was run: as §3
# JEG-3 = experiment: as above; settings: Gynecologic cancer cell panel viability, ATPlite luminescence, 48 h; series mostly up to 57.5 µM
# How it was run: as §3
# OV90 = experiment: as above; settings: Gynecologic cancer cell panel viability, ATPlite luminescence, 48 h; series mostly up to 57.5 µM
# How it was run: as §3
# PA-1 = experiment: as above; settings: Gynecologic cancer cell panel viability, ATPlite luminescence, 48 h; series mostly up to 57.5 µM
# How it was run: as §3
# SKOV3 = experiment: as above; settings: Gynecologic cancer cell panel viability, ATPlite luminescence, 48 h; series mostly up to 57.5 µM
# How it was run: as §3
# Tov-21-G = experiment: as above; settings: Gynecologic cancer cell panel viability, ATPlite luminescence, 48 h; series mostly up to 57.5 µM
# How it was run: as §3
# Tov112D = experiment: as above; settings: Gynecologic cancer cell panel viability, ATPlite luminescence, 48 h; series mostly up to 57.5 µM
# How it was run: as §3
# [2] = qHTS assay to identify inhibitors of the type 1 interferon - major histocompatibility complex class I in skeletal muscle: Counter screen cell viability and HiBit confirmation (AID 1347412); settings: iHSKM muscle cells + IFN-b, HiBiT or CellTiter-Glo, 24 h, at 45.9 µM (top of the series); also: nearly all actives have a fitted effect of over 60% in size
# How it was run: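 After 24 h with human IFN-beta (4 ng/ml) and compound titrations (top 46 uM final, 1:3, 12 points), HLA-B HiBit myoblasts were lysed for either Nano-Glo HiBiT luminescence or CellTiter Glo viability on paired plates.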
# [3] = at 45.9 µM (top of the series), tumour line B
# [4] = at 45.9 µM (top of the series), tumour line D
# [5] = at 46 µM (top of the series), tumour line A
# [6] = at 46.1 µM (top of the series), tumour line C
# [7] = at 20 µM (top of the series), tumour line C
compound,measurement,setting,value
C[C@]12CCC(=O)C=C1CC[C@@H]1[C@H]2[C@@H](O)C[C@@]2(C)[C@H]1CC[C@]2(O)C(=O)CO,Potency,MKL-1,inactive
same,Potency,MKL-2,inactive
same,outcome,NIH3T3,inactive
same,Potency,UISO,inactive
same,Potency,WaGa,inactive
same,"activity, negative = cell killing",[1]; [3],-8.77% (inactive)
same,"activity, negative = cell killing",[1]; [4],-14.8% (inactive)
same,"activity, negative = cell killing",[1]; [5],-3.08% (inactive)
same,"activity, negative = cell killing",[1]; [6],14.8% (inactive)
same,Potency,astro,inactive
O=C(CS(=O)Cc1ccco1)NCC=CCOc1cc(CN2CCCCC2)ccn1 (centres undefined),Potency,MKL-1,inactive
same,Potency,MKL-2,inactive
same,outcome,NIH3T3,inactive
same,Potency,UISO,inactive
same,Potency,WaGa,inactive
same,"activity, negative = cell killing",[1]; [3],-14.1% (inactive)
same,"activity, negative = cell killing",[1]; [4],-2.16% (inactive)
same,"activity, negative = cell killing",[1]; [6],-28% (inactive)
same,Potency,[1]; tumour line A,25.1 µM (active)
same,Potency,astro,inactive
Cc1ccc(C)c(OCCCC(C)(C)C(=O)O)c1,Potency,MKL-1,inactive
same,Potency,MKL-2,inactive
same,Potency,UISO,inactive
same,Potency,WaGa,inactive
same,Potency,C33A,inactive
same,Potency,CAOV3,inactive
same,Potency,CASKI,inactive
same,Potency,Es-2,inactive
same,Potency,HeLa,inactive
same,Potency,Hek293T,inactive
same,Potency,JEG-3,inactive
same,Potency,OV90,inactive
same,Potency,PA-1,inactive
same,Potency,SKOV3,inactive
same,Potency,Tov-21-G,inactive
same,Potency,Tov112D,inactive
same,"activity, negative = cell killing",[1]; [3],-12.7% (inactive)
same,"activity, negative = cell killing",[1]; [4],-0.928% (inactive)
same,"activity, negative = cell killing",[1]; [5],-17.6% (inactive)
same,"activity, negative = cell killing",[1]; [6],-8.64% (inactive)
same,Potency,astro,inactive
Cc1ccc(NC(=O)c2ccc(CN3CCN(C)CC3)cc2)cc1Nc1nccc(-c2cccnc2)n1,Potency,MKL-1,inactive
same,Potency,MKL-2,inactive
same,outcome,NIH3T3,inactive
same,Potency,UISO,inactive
same,Potency,WaGa,inactive
same,Potency,C33A,inactive
same,Potency,CASKI,inactive
same,Potency,HeLa,inactive
same,Potency,OV90,35.5 µM (active)
same,Potency,PA-1,25.1 µM (active)
same,"activity, negative = cell killing",[1]; [6],17.6% (inactive)
same,Potency,[1]; tumour line A,12.6 µM (active)
same,Potency,[1]; tumour line B,20 µM (active)
same,Potency,[1]; tumour line D,12.6 µM (active)
same,Potency,astro,20 µM (active)
Clc1ccc(C(Cn2ccnc2)OCc2c(Cl)cccc2Cl)c(Cl)c1 (centres undefined),Potency,MKL-1,inactive
same,Potency,MKL-2,inactive
same,outcome,NIH3T3,inactive
same,Potency,WaGa,23.7 µM (active) and inactive
same,Potency,C33A,inactive
same,Potency,CASKI,inactive
same,Potency,Es-2,inactive
same,Potency,HeLa,inactive
same,Potency,Hek293T,inactive
same,Potency,JEG-3,inactive
same,Potency,OV90,inactive
same,Potency,PA-1,inactive
same,Potency,SKOV3,inactive
same,Potency,Tov-21-G,inactive
same,Potency,Tov112D,inactive
same,"activity, negative = cell killing",[1]; [7],-9.14% (inactive)
same,Potency,[1]; tumour line A,7.94 µM (active)
same,Potency,[1]; tumour line D,7.08 µM (active)
Nc1nc(Cl)nc2c1ncn2[C@H]1C[C@H](O)[C@@H](CO)O1,Potency,MKL-1,0.418 µM (active)
same,Potency,MKL-2,0.418 µM (active)
same,Potency,UISO,0.372 µM (active)
same,Potency,WaGa,418 nM (active)
CC(C)(S)[C@@H](N)C(=O)O,Potency,MKL-1,inactive
same,Potency,MKL-2,inactive
same,outcome,NIH3T3,inactive
same,Potency,UISO,inactive
same,Potency,WaGa,inactive
same,"activity, negative = cell killing",[1]; [3],-10.5% (inactive)
same,"activity, negative = cell killing",[1]; [4],-6.11% (inactive)
same,"activity, negative = cell killing",[1]; [5],-3.65% (inactive)
same,"activity, negative = cell killing",[1]; [6],-16.2% (inactive)
same,Potency,astro,inactive
O=C(O)c1cccc(-c2noc(-c3ccccc3F)n2)c1,Potency,MKL-1,inactive
same,Potency,MKL-2,inactive
same,Potency,UISO,inactive
same,Potency,WaGa,inactive
same,Potency,C33A,11.2 µM (active) and 12.6 µM (active)
same,Potency,CAOV3,10 µM (active) and 11.2 µM (active)
same,Potency,CASKI,11.2 µM (active) and 14.1 µM (active)
same,Potency,Es-2,3.16 µM (active) and 6.31 µM (active)
same,Potency,HeLa,7.08 µM (active) and 10 µM (active)
same,Potency,Hek293T,4.47 µM (active) and 7.08 µM (active)
same,Potency,JEG-3,7.94 µM (active) and 11.2 µM (active)
same,Potency,OV90,12.6 µM (active)
same,Potency,PA-1,3.55 µM (active) and 7.94 µM (active)
same,Potency,SKOV3,10 µM (active) and 12.6 µM (active)
same,Potency,Tov-21-G,5.01 µM (active) and 8.91 µM (active)
same,Potency,Tov112D,7.94 µM (active) and 10 µM (active)
same,Potency,astro,2.51 µM (active)
COC(=O)C1=C(C)NC(C)=C(C(=O)OCCCN2CCC(c3ccccc3)(c3ccccc3)CC2)C1c1cccc([N+](=O)[O-])c1 (centres undefined),Potency,MKL-1,inactive and 23.7 µM (active)
same,Potency,MKL-2,inactive and 11.9 µM (active)
same,outcome,NIH3T3,inactive
same,Potency,UISO,inactive and 18.8 µM (active)
same,Potency,WaGa,inactive
same,Potency,HeLa,inactive
same,Potency,JEG-3,inactive
same,Potency,Tov-21-G,inactive
same,Potency,Tov112D,inactive
same,Potency,astro,17.8 µM (active)
same,"activity change, negative = inhibition",[2]; HiBiT,4.03% (inactive)
same,"activity change, negative = inhibition",[2]; Viability,-24.5% (inactive)
Clc1ccc2c(N3CCN(CCCN4CCN(c5ccnc6cc(Cl)ccc56)CC4)CC3)ccnc2c1,Potency,MKL-1,inactive
same,Potency,MKL-2,inactive
same,Potency,UISO,inactive
same,Potency,WaGa,inactive
Cc1cc(O)c2c(c1)C(=O)c1cc(O)cc(O)c1C2=O,Potency,MKL-1,inactive
same,Potency,MKL-2,inactive
same,Potency,UISO,inactive
same,Potency,WaGa,inactive
Cc1c(OCC(F)(F)F)ccnc1CS(=O)c1nc2ccccc2[nH]1 (centres undefined),Potency,MKL-1,inactive
same,Potency,MKL-2,inactive
same,Potency,UISO,inactive
same,Potency,WaGa,inactive
same,Potency,C33A,inactive
same,Potency,CAOV3,inactive
same,Potency,CASKI,inactive
same,Potency,Es-2,inactive
same,Potency,HeLa,inactive
same,Potency,Hek293T,inactive
same,Potency,JEG-3,inactive
same,Potency,OV90,inactive
same,Potency,PA-1,inactive
same,Potency,SKOV3,inactive
same,Potency,Tov-21-G,inactive
same,Potency,Tov112D,inactive
same,"activity, negative = cell killing",[1]; [3],-26% (inactive)
same,Potency,[1]; tumour line A,10 µM (active)
same,Potency,astro,inactive
Cc1ccc(S(=O)(=O)NC(=O)NN2CC3CCCC3C2)cc1 (centres undefined),Potency,MKL-1,inactive
same,Potency,MKL-2,inactive and 26.4 µM (active)
same,Potency,UISO,inactive
same,Potency,WaGa,inactive
same,Potency,C33A,inactive
same,Potency,CAOV3,inactive
same,Potency,CASKI,inactive
same,Potency,Es-2,inactive
same,Potency,HeLa,inactive
same,Potency,Hek293T,inactive
same,Potency,JEG-3,inactive
same,Potency,OV90,inactive
same,Potency,PA-1,inactive
same,Potency,SKOV3,inactive
same,Potency,Tov-21-G,inactive
same,Potency,Tov112D,inactive
same,"activity, negative = cell killing",[1]; [7],-7.38% (inactive)
same,"activity, negative = cell killing","[1]; at 21.2 µM (top of the series), tumour line B",-4.46% (inactive)
same,"activity, negative = cell killing","[1]; at 21.2 µM (top of the series), tumour line D",-18.4% (inactive)
same,Potency,astro,inactive
Nc1ccn([C@@H]2O[C@H](CO)[C@@H](O)C2O)c(=O)n1 (some centres undefined),Potency,MKL-1,inactive
same,Potency,MKL-2,inactive
same,outcome,NIH3T3,inactive
same,Potency,UISO,inactive
same,Potency,WaGa,inactive
same,"activity, negative = cell killing",[1]; [4],-14.9% (inactive)
same,"activity, negative = cell killing",[1]; [6],-25.6% (inactive)
same,Potency,[1]; tumour line A,7.08 µM (active)
same,Potency,astro,inactive
CCOC(=O)C1=C[C@@H](OC(CC)CC)[C@H](NC(C)=O)[C@@H](N)C1,Potency,MKL-1,inactive
same,Potency,MKL-2,inactive
same,outcome,NIH3T3,inactive
same,Potency,UISO,inactive
same,Potency,WaGa,inactive
same,Potency,astro,inactive
